High-throughput results deposited in PubChem by National Center for Advancing Translational Sciences (NCATS).
Compounds with a hit are over-represented: about 5% of the library has one in this group of screens.
VACV Venus inh: inhibitors of vaccinia virus (Venus reporter). Vaccinia virus Venus reporter expression, fluorescence. Potency, µM (series often up to 36.5 µM), without a hit: at the highest dose activity change, negative = inhibition, most hits filed as inhibitors. actives 0.46% (n = 330,000). AID 720580; calls by dose curve; tested in A549 cells; note: potency is the fitted concentration of half-maximal effect; nearly all actives have a fitted effect of over 30% in size
HCMV antiviral: blocks human cytomegalovirus replication; HFF cells, HCMV-luciferase reporter, 72 h; stronger effect = lower value; actives 4.5% (n = 410,000); AID 1259415; activity change, negative = inhibition, % at 57.5 µM; in the data active = activity change below about -60%; inconclusive = no clear call, values can overlap the other calls; inactive = above about -39%
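Steps: HFFs plated, 16 h 37C; compounds added; HCMV-luciferase added to MOI 1 PFU/cell; 72 h 37C; OneGlo reagent, 5 min room temperature; luminescence read, normalized to controls.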
TbPYK inhibitor: T. brucei pyruvate kinase inhibition | Q57TT1 | TbPYK enzyme, Kinase-Glo Plus ATP luminescence, 45 min | Potency, µM (highest dose often 76.8 µM), without a hit: at the highest dose activity, negative = inhibition, usual class: inhibitors | actives 0.12% (n = 410,000) | AID 624173; note: potency is the fitted concentration of half-maximal effect; nearly all actives have a fitted effect of over 50% in size
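Luminescence from Kinase-Glo Plus, added after a 45-minute room-temperature reaction, served as the end-point read-out. The enzyme and substrate were preincubated with compound before ADP (130 uM final) initiated turnover. Concentration-effect curves came from normalized qHTS data.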
LmPK inh: blocks Leishmania mexicana pyruvate kinase activity; Q27686; purified LmPK, Kinase-Glo ATP luminescence, 1 h; Potency, µM (series often up to 57.5 µM), without a hit: at the highest dose activity change, negative = inhibition, most hits filed as inhibitors; actives 0.37% (n = 290,000); AID 1721; note: potency is the fitted concentration of half-maximal effect
Target sequence (Q27686 whole entry, looked up): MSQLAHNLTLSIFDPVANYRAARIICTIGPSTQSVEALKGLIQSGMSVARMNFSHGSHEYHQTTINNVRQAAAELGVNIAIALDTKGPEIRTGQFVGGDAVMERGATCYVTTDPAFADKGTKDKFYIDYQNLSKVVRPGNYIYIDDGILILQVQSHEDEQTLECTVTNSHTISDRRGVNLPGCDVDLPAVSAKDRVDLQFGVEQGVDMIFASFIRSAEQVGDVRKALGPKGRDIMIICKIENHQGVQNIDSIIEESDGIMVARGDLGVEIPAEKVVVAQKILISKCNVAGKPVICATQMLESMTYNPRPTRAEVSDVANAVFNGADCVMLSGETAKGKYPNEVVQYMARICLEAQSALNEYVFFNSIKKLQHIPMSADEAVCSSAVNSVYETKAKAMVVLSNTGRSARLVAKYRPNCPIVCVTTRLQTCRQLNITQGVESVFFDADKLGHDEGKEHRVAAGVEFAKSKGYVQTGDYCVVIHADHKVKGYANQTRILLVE
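In 50 mM imidazole pH 7.2 with 7 mM MgCl2, LmPK (0.1 nM) turned over PEP (0.5 mM) and ADP (0.1 mM) for 1 h at room temperature. Luciferase read-out of ATP.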
Vaccinia mCherry: vaccinia inhibition (mCherry reporter); Vaccinia virus mCherry reporter infection, fluorescence; Potency, µM (top dose mostly 36.5 µM), without a hit: top-dose activity change, negative = inhibition, usual class: inhibitors; actives 0.63% (n = 310,000); calls by dose curve; tested in A549 cells; note: potency is the fitted concentration of half-maximal effect; nearly all actives have a fitted effect of over 35% in size
Numbers without * were called inactive; i = inactive; u = inconclusive; x = no result given; [ ] = another dose, or the depositor's remark. Unless noted, calls come from the whole dose curve; as a rule, active = well fitted curve in the direction sought with a large enough effect; inconclusive = small, poorly fitted or top-dose-only effect, or another doubt; inactive = no such curve, though single readings can be large; an effect the other way counts as inactive or inconclusive. % is set by controls: 0 for no effect and ±100 for the full control effect.

SMILES	VACV Venus inh	HCMV antiviral	TbPYK inhibitor	LmPK inh	Vaccinia mCherry
COc1ccccc1-n1c(CNC(=O)c2ccco2)n[nH]c1=S	-7.2%	7.7	u	-9.1%	-13.7%
Cc1cc(Cl)ccc1Nc1nc(NCc2ccco2)nc2nccnc12	-10.6%	x	x	x	-2.6%
CC(=O)OCC1OC(n2cnc3c(=O)[nH]cnc32)C(OC(C)=O)C1OC(C)=O (stereo unspecified)	0.0%	x	x	x	13.6%
COc1ccc(-c2csc(N(CCCN(C)C)C(=O)c3ccc(F)cc3)n2)cc1	-7.5%	64.9	-5.5%	-5.0%	-21.7%
S=c1[nH]nc(CSCc2ccccc2Cl)n1C1CCCCC1	-7.4%	u	u	u	-3.9%
CN(Cc1ccccc1)C1=CC(=[N+]2CCCC2)CC(C)(C)C1	-4.5%	-99.2*	-12.8%	-1.3%	-25.1%
O=C(NNC(=S)Nc1ccc(Br)cc1)c1ccccc1Br	-16.5%	17.0	-12.9%	10.6%	-22.3%
CC[N+](CC)(CCCCS(=O)(=O)[O-])CCNP1(=O)C=C(c2ccccc2)OC(c2ccccc2)=C1	x	-70.4*	2.3%	2.2%	x
COc1ccc(OC(F)(F)F)cc1CC1(C)C(=O)Nc2ccc(-c3ccsc3)cc21 (stereo unspecified)	-8.5%	-82.0*	-10.0%	x	-12.3%
COc1ccc2nc(NC(=O)c3ccc(-n4nc(C)cc4C)cc3)sc2c1	-17.9%	-105.8*	-8.1%	2.0%	x
S=C(NCCCN(Cc1ccc(Cl)cc1)c1ccc(Br)cn1)NCc1ccc2nc[nH]c2c1	-23.2%	x	x	x	-19.5%
CCOC(=O)c1sc(NC(=O)c2ccc(C)s2)cc1C	-21.7%	-8.3	-4.1%	-8.7%	u
Cc1cc(C)nc(NS(=O)(=O)c2ccc(NC(=S)NC(=O)CC(C)C)cc2)n1	11.2µM*	69.1	-7.9%	3.1%	11.2µM*
CCc1cccc(NC(=O)CSc2nc3ccccc3nc2N2CCCCC2)c1	2.6%[7.34 µM]	-79.8*	1.7%	x	-17.7%[7.34 µM]
O=C(CN1C(=O)C(=O)N(C2CCCC2)C1=O)Nc1ccc(Cl)cc1C(F)(F)F	-10.4%	0.0	1.2%	x	-19.4%
COc1ccc2[nH]c3c(c2c1)CC(C)NC3=O (stereo unspecified)	x	-74.7*	2.4%	-4.4%	x
Cc1nc(-c2ccc(NC(=O)CC(C)C)cc2)cs1	-13.8%	-76.0*	-13.6%	-10.4%	i
COc1cccc(C(C)NC(=O)Nc2cc(Cl)ccc2OC)c1 (stereo unspecified)	-15.7%	-16.2	-4.4%	1.3%	-10.6%
Cc1ccc(OCC(O)CN2CCOCC2)cc1 (stereo unspecified)	x	62.9	1.7%	11.1%	x
CCOC(=O)N1CCN(C(=O)c2ccccc2NC(=O)c2ccc(C(C)(C)C)cc2)CC1	-9.7%	u	3.4%	-0.9%	i
Cn1cc(Cl)c(-c2n[nH]c(=S)n2C2CCCCC2)n1	-2.5%	-10.4	7.08µM*	20µM*	-8.3%
CCc1nnc(NC(=O)CCc2c[nH]c3ccccc23)s1	-6.1%	7.7	-2.2%	-6.2%	-10.5%
CCCCCCCCCCCCCCCCCCOP(=O)([O-])OC1CC[N+](C)(C)CC1	x	x	4.2%[33.2 µM]	x	x
Cc1ccc(S(=O)(=O)c2c(C)nn(C(C)(C)C)c2OC(=O)c2ccc(Br)o2)cc1	11.2µM*	-64.3*	-3.1%	0.4%	u
O=C(c1ccco1)N(Cc1ccc(Cl)cc1)Cc1ccco1	x	-21.0	-7.6%	-11.6%	x
SMILES	VACV Venus inh	HCMV antiviral	TbPYK inhibitor	LmPK inh	Vaccinia mCherry
CCC(=O)Nc1cc(ON=C(C)C)cc([N+](=O)[O-])c1	-14.0%	6.1	-0.7%	0.3%	-20.8%
COCCCNC(=O)CCCCCNS(=O)(=O)c1ccc(Br)cc1	-13.4%	-6.3	-13.5%	1.6%[11.5 µM]	i
CN(C)CCCN1C(=O)c2cccc3cccc(c23)C1=O	-19.1%	-63.9*	-2.6%	0.0%	-12.2%
COc1ccc(C=CC(O)CCN2CCC3CCC(C3)C2)cc1 (stereo unspecified)	2.7%	-66.2*	-8.2%	x	-6.7%
CC(C)COCC(CN(Cc1ccccc1)c1ccccc1)N1CCCC1 (stereo unspecified)	u	-67.0*	-9.8%	2.1%	-17.9%
Cc1ccc(NC(=O)c2ccc(NCCc3ccccc3)c([N+](=O)[O-])c2)cc1F	-0.9%	17.9	-10.7%	4.3%	-10.1%
O=C(Nc1c(F)cc(F)cc1Br)c1cc(-c2ccc(O)cc2)on1	-17.6%	-9.0	0.4%	-18.1%	i
CCCn1nc(C(=O)Nc2ccc3nc(N4CCOCC4)sc3c2)ccc1=O	-29.7%	-76.2*	-1.5%	x	u
CC(C)C(C)NC(=O)CSc1nc2scc(-c3ccco3)c2c(=O)n1-c1ccccc1 (stereo unspecified)	-0.4%	-63.5*	-8.5%	-2.9%	x
COc1ccc(OC)c(NC(=O)CCNS(=O)(=O)c2cc(Br)cnc2N)c1	x	-31.7	3.1%	1.5%	x
Cc1ccc(C(=O)Nc2ccccc2)cc1S(=O)(=O)Nc1ccccc1	-5.7%	2.0	-12.4%	x	-9.1%
CO[C@@H]1CN(C)C(=O)c2ccc(NC(=O)C3CCCC3)cc2OC[C@@H](C)N(Cc2ccc(F)cc2)C[C@H]1C	u	-63.4*	x	x	u
Cc1ccccc1/C=N/Nc1ccnc2cc(Cl)ccc12	u	-69.4*	2.4%	-2.6%	u
CCCSc1ncc(Cl)c(C(=O)N(Cc2ccc(Cl)cc2)Cc2ccco2)n1	-27.5%	-66.2*	-3.7%	x	-22.2%
CCOC(=O)c1c(C)[nH]c(C(=O)N/N=C/c2ccc(Br)cc2)c1C	u	-77.1*	-4.9%	4.6%	-27.5%
O=C(Nc1nc(-c2ccc3c(c2)OCCO3)cs1)c1ccc(S(=O)(=O)N2CCCCC2)cc1	-19.0%	-99.8*	-1.1%	-0.6%	-5.0%
CC(C)(C)N=C(NS(=O)(=O)c1cccs1)c1ccccc1	3.9%	-29.8	-2.0%	2.7%	i
COC(=O)c1ccc(-c2csc(NC(=O)c3ccc(S(=O)(=O)N4CCc5ccccc5C4)cc3)n2)cc1	-5.7%	0.3	4.5%	-0.2%	i
CC(C)NS(=O)(=O)c1ccc(NC(=S)NC(=O)c2cccc([N+](=O)[O-])c2)cc1	-16.7%	u	0.5%	-0.2%	i
COc1cccc(/C=N/n2c(-c3ccco3)nc3ccccc3c2=O)c1	-19.3%	-64.4*	-0.9%	2.3%	22.4%
COC(=O)CN1C(=O)[C@H]2[C@@H](c3ccc(C)o3)N3C(=O)CN(Cc4ccccn4)C(=O)[C@@]3(Cc3ccccc3)[C@H]2C1=O	-2.3%	-19.8	-6.2%	-1.8%	-12.3%
CO[C@@H]1CN(C)C(=O)c2ccc(NC(=O)C3CCC3)cc2OC[C@H](C)N(CC2CCCCC2)C[C@H]1C	-28.8%	46.9	x	x	-5.4%
S=c1[nH]nc(-c2ccco2)n1-c1ccc(Cl)cc1	-12.4%	-61.1*	u	17.8µM*	i
O=[N+]([O-])c1ccccc1C1Nc2cccc3cccc(c23)N1	-6.8%	-17.8	26.0%	4.4%	-6.0%
